Common to all, as to test: NCI-60 one-dose screen, 48 h (100 = growth as untreated, 0 = no growth, -100 = all killed)
Conditions in all cases: 10 µM unless noted

For assay [1], the system named is RPMI-8226 leukemia.
Assay [2] concerns OVCAR-8 ovarian.
Assay [3] deals with OVCAR-5 ovarian.
Assay [4] deals with OVCAR-4 ovarian.
The subject of assay [5] is SK-OV-3 ovarian.
In assay [6] the test system is IGROV1 ovarian.
The test system of assay [7] is OVCAR-3 ovarian.
In assay [8] the test system is HS 578T breast.
Assay [9] deals with NCI/ADR-RES ovarian.
For assay [10], the system named is T-47D breast.
Assay [11] concerns MDA-MB-435 melanoma.
Assay [12] relates to SW-620 colon.
The test system of assay [13] is MCF7 breast.
For assay [14], the system named is HCT-116 colon.
The subject of assay [15] is HCC-2998 colon.
Assay [16] concerns KM12 colon.
For assay [17], the system named is MDA-MB-468 breast.
Assay [18] concerns SR leukemia.
Assay [19] deals with BT-549 breast.

About 83,000 compounds went through this panel and 20% of them were active in at least one assay; those are over-represented in the sample as a whole.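 Negative percent growth values reflect cell death: -40 means 40% of the cells present at the start died, and -100 means all died.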 Values without a mark were called inactive. Active and inactive are the calls of the source. The calls were made as follows: active = growth percent below 10; inactive = the rest.

The text below walks through data of PubChem BioAssay (NCI).

Turning to `CN1CCN(Cc2ccc(C(=O)Nc3cccc(C#Cc4cccc5[nH]nc(N)c45)c3)cc2C(F)(F)F)CC1`, the growth in assay [1] was -45.1% (active); in [2] it was -98.1% (active); in assay [3] it was -94.8% (active); in [4], -60.9% (active); in assay [5], -89.1% (active); in assay [6] it was -70.8% (active). The growth in assay [7] is -46.6% (active); in assay [8], -17.5% (active); in assay [9] it was -61% (active); in assay [10], -70.4% (active); in assay [11] it was -70.2% (active); in [12], -38.3% (active). Moreover, the growth in assay [13] is -84% (active); in [14] it was -90.4% (active); in assay [15] it was -93.6% (active); in [16], -68.8% (active); in assay [17] it was -89.9% (active).
For the compound `Cc1ncsc1-c1ccc(CNC(=O)[C@@H]2C[C@@H](O)CN2C(=O)[C@@H](NC(=O)C2(F)CC2)C(C)(C)C)c(OCCOCCOCCOCCOc2nc(Nc3cc(S(C)(=O)=O)ccc3N[C@@H](c3cccc4c3OC(F)(F)O4)c3ncccc3Cl)nc(N3CCNCC3)n2)c1`, the growth in assay [18] is 26.3%; in [1], 13.6%; in assay [3] it was 99%; in assay [4] it was 91.6%; in assay [5] it was 111%; in [6], 72.2%. Besides, the growth in assay [7] is 89.1%; in assay [10], 76.6%; in assay [19] it was -34.3% (active); in assay [11], 86.9%; in assay [13] it was 5.45% (active); in assay [14] it was 69.5%. Moreover, the growth is 71.2% in [15], 71.2% in [16] and -19.8% (active) in [17].
For the compound `CCOC(=O)C1=C(N)N(c2ccccc2)C2=C(C(=O)CC(C)(C)C2)C1c1cccc(Cl)c1Cl` (stereo not drawn), the growth in assay [18] is 56.3%; in assay [1], 50.7%; in assay [3] it was 87.6%; in assay [4] it was 65.8%; in assay [5] it was 82%; in assay [6], 83.6%. Moreover, the growth in assay [7] is 87.4%; in assay [9], 51%; in assay [10], 71.6%; in assay [19] it was 68.8%; in [11], 87.8%; in assay [13], 60%. Moreover, the growth was 40.1% in [14], 86.9% in [15], 76.6% in [16] and 47.8% in assay [17].
As for `COc1cc2c(c(OC)c1OC)C(=O)CC(c1cccc(NC(=O)c3cc(N)ccc3Cl)c1)O2` (stereo not drawn), the growth in assay [1] was 40.2%; in [2] it was 18.8%; in assay [3] it was 100%; in [4], 52.7%; in assay [5], 65.6%; in [6], 72.9%. Also, the growth in assay [7] is 33.8%; in [8] it was 80.6%; in assay [9], 20.5%; in assay [10] it was 35.4%; in assay [19], 23.3%; in assay [11], -41.3% (active). The growth in assay [12] is 37.4%; in assay [13], 14%; in [14], 34.7%; in assay [15], 95.7%; in assay [16] it was 49.2%; in assay [17], 5.35% (active).
`c1ccc(-c2csc(Nc3cccc(Nc4nc(-c5ccccc5)cs4)c3)n2)cc1`: the growth in [1] was 49.3%; in assay [2] it was 39.9%; in assay [3], 64.5%; in assay [4] it was 37.6%; in assay [5] it was 97.5%; in assay [6], 34.1%. Further, the growth in [7] is 53.2%; in [8] it was 56.5%; in assay [9], 26.1%; in assay [10], 24%; in assay [19], 31.7%; in [12], 66.2%. In addition, the growth in assay [13] was 15.6%; in assay [14], 40%; in assay [15], 35.5%; in [16], 1.06% (active); in assay [17], 39.2%.
For `N#Cc1c(-c2cccc(Cl)c2Cl)cc(-c2c[nH]c3ccccc23)[nH]c1=O`, the growth in assay [18] was 42.3%; in [1], 44.4%; in [3], 83.9%; in assay [4], 75.2%; in [5], 94.4%; in assay [6], 71%. Besides, the growth in assay [9] is 76.5%; in assay [10] it was 63.4%; in assay [19] it was 24.3%; in assay [11], 57.7%; in assay [13], 35.8%; in assay [14] it was 18.3%. In addition, the growth in [15] was 88.1%; in [16] it was 64.3%; in [17], 46.5%.
Regarding `COc1ccc(C(=O)/C=C/c2cccc(Cl)c2Cl)cc1S(N)(=O)=O`, the growth in assay [1] is -8.84% (active); in [2], -64% (active); in assay [3] it was -7.8% (active); in assay [4], 35.9%; in [5] it was 43.3%; in assay [6], 10.1%. For the same compound, the growth in [7] was -56.1% (active); in [8], 35.6%; in [9], 13.3%; in [10], -17.3% (active); in [11], 14.3%; in assay [12], -47.3% (active). Further, the growth in [13] is -39.7% (active); in assay [14], -98% (active); in [15], -48.5% (active); in assay [16], -62.3% (active).
With `COc1ccc(C(=O)/C=C/c2cccnc2)cc1S(N)(=O)=O`, the growth is -7.06% (active) in assay [1]; 17.6% in [2]; 77.2% in assay [3]; 91.7% in assay [4]; 88.1% in assay [5]; 59.5% in [6]. The growth is 17% in assay [7]; 89.9% in assay [8]; 69.1% in assay [9]; 16.9% in assay [10]; 73.5% in [11]; 13.2% in assay [12]. Besides, the growth in assay [13] was 7.45% (active); in assay [14], -18.1% (active); in assay [15], 77.3%; in [16] it was 1.84% (active).
As to `COc1cc(NC(=O)c2cccc(C3CCc4c(cc(OC)c(OC)c4OC)O3)c2)cc(OC)c1OC` (stereo not drawn), the growth in assay [1] was 16.2%; in assay [2], 5.15% (active); in [3], 51.4%; in [4], 31.6%; in assay [5] it was 32.4%; in assay [6], 13.8%. Also, the growth was 7.51% (active) in assay [7]; -8.84% (active) in assay [8]; 16.9% in [9]; 14.5% in assay [10]; -6.89% (active) in assay [19]; 2.46% (active) in [11]. Moreover, the growth was 46.1% in [12]; 3.71% (active) in [13]; 8.03% (active) in assay [14]; 64.8% in [15]; 0.726% (active) in assay [16]; 29.3% in [17].
